Measurements from PubChem BioAssay AID2685 (National Center for Advancing Translational Sciences (NCATS), 2010).
The whole screen tested about 320,000 compounds, of which about 2,100 (0.66%) were called active. About 53% were inconclusive and are not listed. The call rests on the fitted dose curve; in most records, active means well fitted inhibition curve with a large enough effect in the signal ratio, with a control signal flat (not every such curve was filed as active); inconclusive means small, poorly fitted or top-dose-only effect, or effect the other way, or a change in a side signal; inactive means flat fitted curve, though single readings scatter; the % refers to the signal ratio. Shown is part of a subset that was picked to be rich in actives.

Assay: qHTS Assay for Lipid Storage Modulators in Drosophila S3 Cells;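 on cell number change: cells counted by Cell Tracker Red CMTPX staining in the red channel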
Conditions: BODIPY lipid droplet fluorescence, 18-24 h, cells fed with added oleic acid; cell number change: measured here: cell count max response; series mostly up to 46.1 µM
Method in brief: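 Drosophila S3 cells got compounds at several concentrations plus oleic acid (400 uM solution). Laser-scanning cytometry with 488 nm excitation read lipid droplets at 500-530 nm and cells at 575-640 nm. Percent activity was relative to 20 uM Triacsin C.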
Potency means the concentration at half of the fitted maximal effect.

| SMILES | Potency | cell number change [%] |
| --- | --- | --- |
| COc1ccccc1CNN | inactive | -17.3 |
| O=C(CN(c1ccc(F)cc1)S(=O)(=O)c1ccccc1)NC1CC2CCC1C2 (stereo not given) | inactive | 10.7 |
| O=C1Nc2ccccc2N(O)N1c1cc(-c2cccc(Cl)c2)no1 | inactive | – |
| O=C(Nc1cccc(Cl)c1)c1cc2c(=O)n3ccccc3nc2s1 | inactive | 1.29 |
| CC(C(=O)NCC1(c2ccccc2)CCCC1)N1CCOCC1 (stereo not given) | inactive | 9.07 |
| COc1ccc(NC(=O)CCNS(=O)(=O)c2cc(Br)cnc2N)c(OC)c1 | inactive | – |
| COCC(C)NC(=O)COc1ccc(Cl)cc1Cl (stereo not given) | inactive | 14.4 |
| CC(C)=CCN1CCN(Cc2cnc(-c3ccccc3)s2)CC1CCO (stereo not given) | inactive | -2.03 |
| Cc1nc2scc(C)n2c(=O)c1S(=O)(=O)NCCc1ccc(Cl)cc1 | inactive | -15.9 |
| Cc1ccc(-c2cc(C(=O)NCCCN3CCCC3)c3ccccc3n2)cc1C | inactive | – |
| CCOC(=O)C(C(=O)OCC)N(C#N)c1nc(N(C)C)nc(N(C)C)n1 | inactive | 12.4 |
| CCOc1cc(C(=O)OCC(=O)N(C)c2ccccc2)cc(OCC)c1OCC | inactive | 9.01 |
| CCN(CC)CCC(c1ccc(N(C)C)cc1)c1c(OC)cc(OC)c2c(-c3ccccc3)cc(=O)oc12 (stereo not given) | inactive | -6.71 |
| O=C(COc1ccc2c(c1)CCC2)N1CCN(c2cccc(C(F)(F)F)c2)CC1 | inactive | 20.7 |
| COc1cn(-c2ccccc2)nc1C(=O)NCc1ccccc1 | inactive | 10.4 |
| O=c1c(Cc2c(F)cccc2Cl)c(O)ccn1C1CC1 | inactive | 4.74 |
| COc1ccc(C(=O)NC(C)C2CC3CCC2C3)c(OC)c1 (stereo not given) | inactive | 14.1 |
| CC(C)Oc1ccc(CNC(=O)C2CCCN(S(=O)(=O)N3CCOCC3)C2)cc1 (stereo not given) | inactive | 24.2 |
| Cc1csc(Sc2ccc([N+](=O)[O-])cc2C(=O)OCC(=O)NC(=O)NC(C)(C)C)n1 | inactive | – |
| COc1ccc(N2CCN(C(c3ccc4ncccc4c3)c3nnnn3C(C)C)CC2)cc1 (stereo not given) | inactive | 3.49 |
| Cc1ccc(SCC(=O)OCC(=O)NC(C)c2ccc(Br)cc2)cc1 (stereo not given) | inactive | -2.31 |
| CC(CNC(=O)CCC(=O)N1CCOc2ccc(Cl)cc21)c1ccccc1 (stereo not given) | 0.92 µM (active) | -20.2 |
| CCCCn1c(N)c(N(CC)C(=O)c2ccccc2F)c(=O)[nH]c1=O | 8.2 µM (active) | 6.41 |
| CC1(C)Cc2c(cnn2-c2ccc(F)cc2)C(NC(=O)C2=NNC(=O)CC2)C1 (stereo not given) | inactive | – |

| SMILES | Potency | cell number change [%] |
| --- | --- | --- |
| Cc1ccc(N(Cc2cc3cc(C)ccc3[nH]c2=O)S(=O)(=O)c2ccccc2)cc1 | inactive | -3.48 |
| CC(C)n1nc(C(=O)Nc2cccc(S(=O)(=O)NCc3ccco3)c2)c2ccccc2c1=O | inactive | -6.04 |
| CC1CC(C)CN(S(=O)(=O)c2ccc(NC(=O)CN3C(=O)NC(C)(c4ccccc4)C3=O)cc2)C1 (stereo not given) | inactive | 3.59 |
| Cc1cc(-c2ccc(S(=O)(=O)N3CCN(c4ccc(F)cc4)CC3)s2)on1 | inactive | 5.9 |
| COC(=O)c1sc(=S)n(-c2ccccc2)c1N | 11.6 µM (active) | – |
| COc1ccc(Br)cc1C(=O)O | inactive | 9.36 |
| CS(=O)(=O)c1ccc(C(=O)Nc2ccc(N3CCOCC3)cc2)c(Cl)c1 | inactive | – |
| Cc1ccc(C(=O)Nc2ccc(C(F)(F)F)n(C)c2=O)cc1 | inactive | 11.7 |
| CCN(CC)S(=O)(=O)c1ccc(OCC(=O)NC(=O)c2ccccc2OC)c([N+](=O)[O-])c1 | inactive | 2.39 |
| COCCn1nnnc1C(c1ccc(OC)cc1)N1CCN(C(=O)c2ccco2)CC1 (stereo not given) | inactive | 10.8 |
| CC(C)c1ccc(NC(=O)N2CCOCC2)cc1 | inactive | -1.06 |
| CCOc1cccc(OCCCCN2CCCCC2)c1 | inactive | -2.06 |
| COC(=O)c1cc(OC)c(OC)c(OC)c1N | inactive | 7.54 |
| Cc1cc(C(=O)CSc2nn3c(=O)c(C(C)(C)C)nnc3s2)c(C)n1C1CC1 | inactive | – |
| O=C(NC1CCCCC1)C(c1ccc(F)cc1)N(Cc1ccco1)C(=O)Cn1nnc2ccccc21 (stereo not given) | 16.4 µM (active) | 19.8 |
| CC(=O)c1ccc(S(=O)(=O)N2CCN(CC(=O)Nc3ccccc3C(=O)NC3CC3)CC2)cc1 | 6.51 µM (active) | -1.96 |
| CCCn1c(=N)n(CC(O)c2ccco2)c2ccccc21 (stereo not given) | inactive | 16.8 |
| COC(=O)CNC(=O)C1CCN(S(=O)(=O)c2cnc[nH]2)CC1 | 0.326 µM (active) | -7.96 |
| COc1cc(C)nc(NCc2ccccc2)n1 | inactive | – |
| COc1cc2ccccc2cc1C(=O)NC(=S)Nc1cccc(C(=O)O)c1 | inactive | 12.5 |
| CS(=O)(=O)c1cccc(C(=O)Nc2cccc(-c3nc4ccccc4[nH]3)c2)c1 | 7.31 µM (active) | -15 |
| COc1ccccc1C1NC(=O)NC(C)=C1C(C)=O (stereo not given) | 14.6 µM (active) | 6.66 |
| Cc1oc(/N=C/c2cccc([N+](=O)[O-])c2)c(C#N)c1C | 16.4 µM (active) | -19.3 |
| CN(Cc1ccccc1)c1nnc(N)s1 | inactive | -2.39 |

| SMILES | Potency | cell number change [%] |
| --- | --- | --- |
| COc1ccc(NC(=O)CCC(=O)N/N=C/c2cccnc2)cc1 | inactive | 1.18 |
| CSC1=NC2(CCCCC2)C2=C(CCCC2)N1 | 5.8 µM (active) | -4.54 |
| CCC(N1CCOC1=O)S(=O)(=O)c1ccc(C)cc1 (stereo not given) | 25.9 µM (active) | -15.9 |
| COc1ccccc1NC(=O)C1CCCN(S(=O)(=O)c2ccccc2)C1 (stereo not given) | 5.8 µM (active) | -11 |
| COc1ccc(S(=O)(=O)N(C(=O)c2ccncc2)c2ccc(OC(=O)c3ccncc3)cc2)cc1 | inactive | -3.33 |
| Cc1cccn2c(=O)c3cc(C(N)=S)c(=N)n(CCCOC(C)C)c3nc12 | 9.2 µM (active) | 3.82 |
| CC(=O)Nc1ccc(OCC(=O)N2CCC(Cc3ccccc3)CC2)cc1 | inactive | -1.18 |
| CC/C(O)=C(/C#N)c1nnc2n1CCCCC2 | inactive | 8.5 |
| O=C1CC(N2CCN(c3ccccc3)CC2)C(=O)N1CCc1ccccc1 (stereo not given) | inactive | 0.673 |
| COc1ccc(Br)cc1CNC(=O)CCC(=O)n1nc(C)c2ccccc21 | inactive | -11.3 |
| CC1=NN(C(C#N)c2ccc(F)cc2)C(c2ccccc2)C1 (stereo not given) | inactive | -11.4 |
| CCOc1ccc2c(c1)C(C)=CC(C)(C)N2S(=O)(=O)c1ccc(NC(C)=O)cc1 | 7.31 µM (active) | -18.1 |
| Fc1cccc(CCN2CCNC[C@H]2Cc2cccc3ccccc23)c1 | 14.6 µM (active) | – |
| CC(=O)NCCC(=O)Nc1nc(-c2ccccc2Cl)cs1 | inactive | – |
| CCCCCN=CC1=C(O)CC(c2ccccc2)CC1=O (stereo not given) | inactive | -15.5 |
| CCS(=O)(=O)c1nc(S(=O)(=O)c2ccc(C)cc2)c(NCCN2CCOCC2)s1 | inactive | – |
| CC(=O)N1N=C(c2ccccc2)OC12CCCC2 | inactive | 3.13 |
| CC(=O)c1ccc(OCC(=O)OCC(=O)Nc2sccc2C(N)=O)cc1 | 3.66 µM (active) | -10.9 |
| C=CCn1c(SCC(N)=O)nc2sc3c(c2c1=O)CCC3 | inactive | -3.38 |
| C/C(=N\NC(=O)c1c(C)nc2ccccn12)c1ccco1 | inactive | -20.6 |
| COc1ccc(C(C)N2CC34C=CC(O3)C(C(=O)OCC(C)C)C4C2=O)cc1 (stereo not given) | inactive | -0.854 |
| CC(C)=C1C2CCC1C(C(=O)Nc1cc(C)cc(C)c1)C2C(=O)O (stereo not given) | inactive | 13.2 |
| O=C(Nc1nccs1)c1ccc(-c2ccc(F)cc2)o1 | inactive | 0.674 |
